Measured values as given in PubChem BioAssay (NCATS).
Results filed as inconclusive are left out. Calls of active or inactive are those of the source. Calls follow the shape of the dose curve; as a rule, active = well fitted inhibition curve with a large enough effect; inconclusive = small, poorly fitted or top-dose-only effect; inactive = flat fitted curve, though single readings scatter.

Assay: qHTS for Inhibitors of Plasmodium falciparum (7G8) proliferation (AID 504316); also: nearly all actives have a fitted effect of over 65% in size
Details: P. falciparum 7G8 in erythrocytes, SYBR Green DNA, 72 h; series mostly up to 6.7 µM
Source text: Plasmodium falciparum is a virulent malarial parasite that kills 1-2 million people worldwide each year. Malaria not only inflicts tremendous suffering and morbidity on the human population, but has dramatically influenced the course of civilization with profound sociological and economic implications (Shah, S. 2010). Transmitted by mosquitoes, the sporozoite form of the parasite enters the blood stream to infect hepatocytes, where they become merozoites that infect red blood cells (erythrocytes). Within erythrocytes, merozoites begin a […] cycle of growth and division, after which the parasite is released to infect new red blood cells. Gametocytes, which form within erythrocytes as well, circulate in the bloodstream and are ingested by the mosquito, thereby completing the life cycle (see CDC website). To profile malarial lines for differential chemical responses and to identify inhibitors of malarial growth, an assay that measures P. falciparum growth and replication within erythrocytes was employed. This assay uses a DNA binding fluorescent dye (SYBR Green) to detect parasite DNA following cell lysis. Because mature erythrocytes lack DNA, only Plasmodium-derived DNA is detected. The P. falciparum line cp250, derived from a malarial isolate from Cambodia, (Mu, J., et al. 2010) was added to the panel of lines, Dd2, HB3, 7G8 and GB4 in this study. Laboratory of Assay Development and Screening Technology [ADST] and NIH Chemical Genomics Center [NCGC] Boston University, Chemistry Department, Center for Chemical Methodology and Library Development [CMLD-BU] NIH National Institute of Allergy and Infectious Diseases [NIAID]
ADST Assay Protocol Summary: The 1536-well SYBR Green viability assay was based on the method of Bennett et al (2004) and described previously in 1536-well format (Yuan J., et al. 2009). For screening 3 ul culture medium was dispensed into 1536 well black clear bottom plates (Aurora Biotechnologies) using a Multidrop Combi (Thermo Fisher Scientific Inc.), 23 nL compounds in DMSO were added by a pin transfer (Cleveland, P.H. and Koutz, P.J, 2005) using a pin tool-based delivery system (Kalypsys), and 5 ul of erythrocytes infected with P. falciparum one of five lines (cp250, Dd2, HB3, 7G8 or GB4, 0.3% parasitemia, 2.5% hematocrit final concentration) were added. The plates were incubated at 37C in a humidified incubator in 5% CO2 for 72 h, and 2 ul lysis buffer (20 mM Tris HCl, 10 mM EDTA, 0.16% saponin, 1.6% triton X, 10X SYBR Green I (supplied as 10,000X final concentration by Invitrogen) was added to each well. The plates were mixed for 25 sec with gentle shaking and incubated overnight at room temperature in the dark. The following morning, fluorescence intensity at 485(14) nm excitation and 535(25) nm emission wavelengths was measured on an EnVision (Perkin Elmer) plate reader. Plate reads were normalized relative to the control inhibitor (0.29 uM artemisinin) and vehicle (DMSO) wells present on each plate and then corrected by an algorithm using vehicle-only control plates at the beginning and end of the compound plate stack. References Shah, S. (2010). The Fever: how malaria has ruled humankind for 500,000 years. New York, Sarah Crichton Books. CDC web site, http://www.cdc.gov/malaria/about/biology/index.html Mu, J., Myers, R.A., Jiang, H., Liu, S., Ricklefs, S., Waisberg, M., Chotivanich, K., Wilairatana, P., Krudsood, S., White, N.J., et Plasmodium falciparum genome-wide scans for positive selection, recombination hot spots and resistance to antimalarial drugs Nature Genetics 2010, 42, pp 268-271 Bennett TN, Paguio, M., Gligorijevic, B., Seudieu, C., Kosar, A. D., Davidson, E., and Roepe, P. D. Novel, rapid, and inexpensive cell-based quantification of antimalarial drug efficacy Antimicrobial Agents Chemother. 2004, 48(5): pp 1807-10 Yuan J, Johnson RL, Huang RL, Wichterman J, Jiang HY, Hayton K, Fidock DA, Wellems TE, Inglese J, Austin CP, Su XZ. […]
Potency is read from the fitted curve at half-maximal effect.

Potency, active:
CC(CCN1CCc2nc(-c3ccccc3)c(-c3ccccc3)cc2C1)=NOC[C@@H](O)[C@H]1O[C@@H]2OC(C)(C)O[C@H]2[C@@H]1O 1.9 µM

Potency, inactive:
CCN1C(=S)NC(c2ccccc2)C(C(=O)OC)=C1C (stereo not given)
COCC1=C(C(=O)OC)C(c2ccccc2)N(C(C)=O)C(=O)N1 (stereo not given)
CCN1C(=O)NC(c2ccccc2)C(C(=O)OC)=C1C (stereo not given)
C[C@H]1C(C(=O)N2CCCC2)=Cc2[nH]c(=O)[nH]c2C=C1c1ccccc1
COC(=O)[C@@]1(Cc2ccccc2-c2ccco2)C=C[C@H](C)[C@@H](c2ccccc2)N1C(=O)C(F)(F)F
CCOC(=O)C(C)=NNC(C)=O
CCN1C(=O)N(S(=O)(=O)c2ccc(C)cc2)C(c2ccccc2)C(C(=O)OC)=C1C (stereo not given)
CCCCC1=CC2=CC(=O)C(C)(O)C(=O)C2=CO1 (stereo not given)
CC#CCN1C(=O)NC(c2ccccc2)C(C#N)=C1C (stereo not given)
CCCCC1=CC2=C(c3ccco3)C(=O)C(C)(OC(=O)c3ccc(OC)cc3)C(=O)C2=CN1CCCOC(C)C (stereo not given)
COC(=O)CCCC1=CC2=CC(=O)C(C)(OC(=O)c3cccs3)C(=O)C2=CN1Cc1ccco1 (stereo not given)
C#CC[C@@]1(C(=O)OC)C=C[C@@H](C)[C@H](c2ccccc2Br)N1C(=O)C(F)(F)F
C=CCCCN1C=C(C(=O)OCC)C(c2ccccc2)NC1=O (stereo not given)
COC(=O)C1=C[C@@]2(c3ccc(F)cc3[C@@H](OC)[C@@H]2C)[C@@H]2C=C[C@H]1C2
CC(=O)C1=C(C)N(Cc2ccccc2)C(=O)NC1c1ccco1 (stereo not given)
COC(=O)C(=Cc1cc(Br)c(OC)c(Br)c1)C(=O)OC
C=C(C)C(=O)C=CCCCC=CC(=O)OCC
CCCCC1=CC2=C(c3ccco3)C(=O)C(C)(OC(=O)c3ccc(OC)cc3)C(=O)C2=CN1CC1CC1 (stereo not given)
C=CCOC(=O)NC(c1ccc(F)c(F)c1)S(=O)(=O)c1ccc(Cl)cc1 (stereo not given)
CC1(OC(=O)C2CCCC2)C(=O)C=C2C=C(C3CC3)OC=C2C1=O (stereo not given)
C=C(CO[C@@H]1C=C[C@@H](c2ccccc2)O[C@@H]1CO)c1ccccc1
COC(=O)C1=C(C)N(Cc2ccccc2)C(=O)NC1c1ccccc1 (stereo not given)
COc1cccc(CO[C@H]2C=C[C@@H](c3ccccc3)O[C@H]2CO)c1
C=CCOC(=O)C(C(C)=O)[C@@H](NC(=O)OC)c1cccs1 (stereo not given in full)
CCCCS(=O)(=O)N1C2=NC3=C(C(=O)N(CCOC)C3=O)C3N(C)c4ccccc4[C@]23C[C@H]1CO (stereo not given in full)
COC(=O)C[C@H]1c2ccccc2[C@@H]2C(=C[C@@H](C)[C@H]3C(=O)N(c4ccccc4)C(=O)[C@H]32)N1C(=O)OC
CCN1C(=O)NC(c2cccs2)C(C(C)=O)=C1C (stereo not given)
CC(=O)OC[C@H]1O[C@H](C#Cc2ccccc2)C=C[C@@H]1OC(C)=O
COC1=C[C@H](C(=O)NCCNC(C)=O)[C@H](C)[C@@H](c2ccccc2)CC1=O
COC(=O)C[C@H]1c2ccccc2C2=C(C[C@@H](C)[C@H]3C(=O)NC(=O)[C@@H]23)N1C(=O)OC
CCN(CC)CCCN=C1NC(c2ccccc2)C(C(=O)OC)=C(C)N1CC (stereo not given)
C=COC[C@H]1CN2[C@H](c3ccc(Br)cc3)[C@H](C)CC[C@H]2C(=O)O1
C=CC[C@@H]1C=C[C@@H](Oc2ccc(OC)cc2)[C@H](COC(=O)c2ccc(Br)cc2)O1
COC(=O)CC=C[C@@H](C)[C@@H](C=NOC[C@@H](C)[C@H](OCc1ccccc1)C(C)C)NS(=O)(=O)c1ccc(C)cc1
C#CCNC(=O)[C@H]1C=C(OC)C(=O)C[C@H]2c3ccccc3C[C@]12C
COC(=O)CC=C[C@@H](C)[C@@H](C=NO[C@@H](C)c1cn([C@H](CO)Cc2ccccc2)nn1)NS(=O)(=O)c1ccc(C)cc1
C[C@@H]1NC(=O)[C@@H](C)COC(=O)[C@H](C)NC(=O)[C@@H](C)COC1=O
C=CCOC(=O)[C@H](O)[C@@H](O)C(=O)OCC=C
C=C(C(=O)OCC)C(=O)c1ccccc1
